In the supplement of paper PMC10811239:

Each compound was assayed on LEGO organoid PT (PTEN-/-; TP53-/-) (assay: bioluminescence (viable cell) signal fold change after vs before treatment, normalised to DMSO (ratio); higher = more tumour cell growth / less inhibition). Conditions: 10 µM; treatment time 6 days.
Procedure: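 Luc2-labelled iPSC-derived glioblastoma-like organoids (LEGOs, genotypes PT = PTEN-/-;TP53-/-, PTCC = plus CDKN2A/B-/-, PTN = plus NF1-/-) were treated with 10 uM drug for 6 days (applied every other day) at 37 C. Bioluminescence imaging was done before treatment and 2 days after the last dose. BLI signals were normalised to the DMSO control on the same day and then to the pre-treatment signal (N=3).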

First: CO[C@H]1/C=C/O[C@@]2(C)Oc3c(C)c(O)c4c(O)c(c(/C=N/N5CCN(C6CCCC6)CC5)c(O)c4c3C2=O)NC(=O)/C(C)=C\C=C\[C@H](C)[C@H](O)[C@@H](C)[C@@H](O)[C@@H](C)[C@H](OC(C)=O)[C@@H]1C [Rifapentine]
Second: CN[C@H](CC(C)C)C(=O)N[C@H]1C(=O)N[C@@H](CC(N)=O)C(=O)N[C@H]2C(=O)N[C@H]3C(=O)N[C@H](C(=O)N[C@H](C(=O)O)c4cc(O)cc(O)c4-c4cc3ccc4O)[C@H](O)c3ccc(c(Cl)c3)Oc3cc2cc(c3O[C@@H]2O[C@H](CO)[C@@H](O)[C@H](O)[C@H]2O[C@H]2C[C@](C)(N)[C@H](O)[C@H](C)O2)Oc2ccc(cc2Cl)[C@H]1O [Vancomycin]
The bioluminescence of the first is higher: 3.28 for the first, 1.48 for the second.

First: CC(C)Oc1ccc(-c2nc(-c3cccc4c3CC[C@@H]4NCCO)no2)cc1C#N [Ozanimod]
Second: COc1ccccc1Oc1c(NS(=O)(=O)c2ccc(C(C)(C)C)cc2)nc(-c2ncccn2)nc1OCCO [Bosentan]
The bioluminescence of the first is lower: 0.725 for the first, 0.81 for the second.

First: C[C@@H](O[C@H]1OCCN(Cc2nc(=O)[nH][nH]2)[C@H]1c1ccc(F)cc1)c1cc(C(F)(F)F)cc(C(F)(F)F)c1 [Aprepitant]
Second: O=C1CCc2ccc(OCCCCN3CCN(c4cccc(Cl)c4Cl)CC3)cc2N1 [Aripiprazole]
The bioluminescence of the first is higher: 0.86 for the first, 0.399 for the second.

Going from `CCCC(CCC)C(=O)O.CCCC(CCC)C(=O)[O-].[Na+]` [Divalproex Sodium] to `CC(=O)NCCCS(=O)(=O)[O-].CC(=O)NCCCS(=O)(=O)[O-].[Ca+2]` [Acamprosate calcium], the bioluminescence rises from 0.727 to 2.61.

Compared with `Clc1ccc(COC(Cn2ccnc2)c2ccc(Cl)cc2Cl)c(Cl)c1.O=[N+]([O-])O` (stereo not given) [Miconazole nitrate], `CN(CCOc1ccc(CC2SC(=O)NC2=O)cc1)c1ccccn1` (stereo not given) [Rosiglitazone] is higher in bioluminescence: 0.225 for the first, 0.664 for the second.

Compared with `CC(=O)OCC(=O)[C@@]1(O)[C@H](C)C[C@H]2[C@@H]3CCC4=CC(=O)C=C[C@]4(C)[C@@]3(F)[C@@H](O)C[C@@]21C` [Dexamethason acetate], `C[C@]12C=CC(=O)C=C1CC[C@@H]1[C@@H]2[C@@H](O)C[C@@]2(C)[C@H]1CC[C@]2(O)C(=O)CO` [Prednisolone] is lower in bioluminescence: 1.76 for the first, 0.904 for the second.

Going from `Cc1ccccc1C(OCCN(C)C)c1ccccc1.Cl` (stereo not given) [Orphenadrine hydrochloride] to `Cl.CN(C)CC\C=C1\c2ccccc2C=Cc2ccccc12` [Cyclobenzaprine hydrochloride], the bioluminescence falls from 1.02 to 0.825.

First: Cc1[nH]c(=O)c(C#N)cc1-c1ccncc1 [Milrinone]
Second: NNC(=O)c1ccncc1 [Isoniazid]
The bioluminescence of the first is higher: 1.11 for the first, 0.807 for the second.

First: CS(=O)(=O)OCCCCOS(C)(=O)=O [Busulfan]
Second: CC1(C)O[C@@H]2[C@@H](CO[C@@]3(COS(N)(=O)=O)OC(C)(C)O[C@@H]23)O1 [Topiramate]
The bioluminescence of the first is higher: 2.15 for the first, 1.02 for the second.

Going from `CC(C)c1c(C(=O)Nc2ccccc2)c(-c2ccccc2)c(-c2ccc(F)cc2)n1CC[C@@H](O)C[C@@H](O)CC(=O)[O-].CC(C)c1c(C(=O)Nc2ccccc2)c(-c2ccccc2)c(-c2ccc(F)cc2)n1CC[C@@H](O)C[C@@H](O)CC(=O)[O-].[Ca+2]` [Atorvastatin Calcium] to `Cc1nc2c([nH]1)CCN(C(=O)c1ccc(NC(=O)c3ccccc3-c3ccccc3)cc1)c1ccccc1-2.Cl` [Conivaptan hydrochloride], the bioluminescence falls from 1.09 to 0.674.

Going from `CC1COc2c(N3CCN(C)CC3)c(F)cc3c(=O)c(C(=O)O)cn1c23` (stereo not given) [Ofloxacin] to `Cl.Cc1ccsc1\C(=C\CCN1CCC[C@H](C1)C(O)=O)c1sccc1C` [Tiagabine hydrochloride], the bioluminescence falls from 1.08 to 1.04.

First: Nc1cccc2c1CN(C1CCC(=O)NC1=O)C2=O (stereo not given) [Lenalidomide]
Second: Cc1ccnc2c1NC(=O)c1cccnc1N2C1CC1 [Nevirapine]
The bioluminescence of the first is lower: 2.02 for the first, 2.15 for the second.

Compared with `N[C@H]1CONC1=O` [L-Cycloserine], `CCc1c(C)[nH]c2c1C(=O)C(CN1CCOCC1)CC2.Cl` (stereo not given) [Molindone hydrochloride] is lower in bioluminescence: 0.758 for the first, 0.607 for the second.

First: CC(C)NCC(O)COc1ccc(CC(N)=O)cc1 (stereo not given) [Atenolol]
Second: CCN(CC)CC(=O)Nc1c(C)cccc1C [Xylocaine]
The bioluminescence of the first is higher: 1.39 for the first, 1.02 for the second.

First: CN1[C@@H]2CC[C@H]1C[C@@H](OC(c1ccccc1)c1ccccc1)C2.CS(=O)(=O)O [Benztropine mesylate]
Second: CCCCC1C(=O)N(c2ccccc2)N(c2ccccc2)C1=O [Phenylbutazone]
The bioluminescence of the first is lower: 1.14 for the first, 2.33 for the second.

Compared with `CN(C)CCC=C1c2ccccc2COc2ccccc21.Cl` [Doxepin hydrochloride], `C=CC(=O)Nc1cc(Nc2nccc(-c3cn(C)c4ccccc34)n2)c(OC)cc1N(C)CCN(C)C` [Osimertinib] is lower in bioluminescence: 1.71 for the first, 0.644 for the second.

First: CC(C)c1nc(CN(C)C(=O)N[C@H](C(=O)N[C@@H](Cc2ccccc2)C[C@H](O)[C@H](Cc2ccccc2)NC(=O)OCc2cncs2)C(C)C)cs1 [Ritonavir]
Second: COC(c1ccccc1)(c1ccccc1)[C@H](Oc1nc(C)cc(C)n1)C(=O)O [Ambrisentan]
The bioluminescence of the first is higher: 1.3 for the first, 0.999 for the second.

Compared with `CC(C)(C)c1cc(C(C)(C)C)c(NC(=O)c2c[nH]c3ccccc3c2=O)cc1O` [Ivacaftor], `CN1CCN2c3ncccc3Cc3ccccc3C2C1` (stereo not given) [Mirtazapine] is higher in bioluminescence: 0.378 for the first, 1.1 for the second.

Compared with `Nc1nc(NC2CC2)c2ncn([C@H]3C=C[C@@H](CO)C3)c2n1` [Abacavir], `Nc1nnc(-c2cccc(Cl)c2Cl)c(N)n1` [Lamotrigine] is lower in bioluminescence: 1.2 for the first, 0.852 for the second.

First: Cl.Cl.OCCOCCN1CCN(C(c2ccccc2)c2ccc(Cl)cc2)CC1 (stereo not given) [Hydroxyzine dihydrochloride]
Second: C[N+](C)(C)CCO.[Cl-] [Choline chloride]
The bioluminescence of the first is lower: 1.29 for the first, 1.48 for the second.
